Consider two compounds from PubChem BioAssay AID2688 (National Center for Advancing Translational Sciences (NCATS), 2010).

SMILES strings stand for the structures. The list shows a part of the results. Records with an inconclusive call do not appear. The source made the active and inactive calls.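 How the source made its calls: active means compounds whose IC50 for blocking JMJD2E demethylation is below 100 µM; inconclusive means dose dependent effect but IC50 above 100 µM; inactive means the rest.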

Lysine-specific demethylase 4E (Homo sapiens), sequence (B2RXH2 1-337 limits assumed): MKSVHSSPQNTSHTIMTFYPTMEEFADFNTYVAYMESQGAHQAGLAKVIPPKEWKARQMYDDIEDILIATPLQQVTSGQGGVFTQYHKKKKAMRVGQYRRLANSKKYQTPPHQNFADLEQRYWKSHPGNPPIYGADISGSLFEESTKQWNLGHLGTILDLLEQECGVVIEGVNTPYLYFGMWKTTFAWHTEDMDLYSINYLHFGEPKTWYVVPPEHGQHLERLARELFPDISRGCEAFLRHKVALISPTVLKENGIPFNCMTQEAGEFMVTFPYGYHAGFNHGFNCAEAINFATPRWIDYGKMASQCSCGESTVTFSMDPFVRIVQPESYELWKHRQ

The target of this test is Lysine-specific demethylase 4E (Homo sapiens) (UniProt B2RXH2). Briefly: MALDI-TOF-MS Assay for Inhibitors of Human Jumonji Domain Containing 2E (JMJD2E). The following applies: recombinant JMJD2E demethylation. From the text:
The fine interplay among methylation states of several lysine residues on the tails of histone proteins is a major determinant of the transcriptional state of the associated DNA coding regions and is commonly referred to as the histone code. Histone lysine demethylases catalyze the removal of methyl groups from methylated lysine sidechains on histones H3 and H4, thus antagonizing the reactions catalyzed by histone lysine methyltransferases. […] In search for novel inhibitors of JMJD2E demethylase, a member of the largest set of histone demethylases belonging to the Fe(II) and 2-oxoglutarate oxygenase (2OG) superfamily, we performed a quantitative high-throughput screen (Inglese 2006). See AID 2147 for details on the primary screen. […]
For the MS assays, JMJD2E (2 uM), FAS (10 uM) and SA (100 uM) in HEPES buffer, 50 mM, pH 7.5, were incubated with inhibitor (stock solutions in DMSO, final in-assay concentration varied, but final DMSO concentration was 5% of assay mix) for 15 min at room temperature. […] The relative intensities of different methylation states observed in the mass spectra were then used to calculate percentage demethylation, and IC50s were calculated from the variation in percentage demethylation at different inhibitor concentrations.
With `Nc1ccc(Nc2cc(O)c3ncccc3c2)cc1`, the Potency was 20.2 µM (active).

Consider `Oc1ccc(/C=C/c2c(F)cccc2F)c2cccnc12`, for which the Potency was 89.6 µM (active).
